Consider 33 compounds from PubChem BioAssay AID504683 (Southern Research Specialized Biocontainment Screening …, 2011).

Measured potencies and affinities stand elsewhere. Active and inactive are the calls of the source. How the calls were made is not given here.

The test is described as follows: cytotoxicity control, cell-based, set 2 (AID 504683). Particulars: THP-1 human monocytes; series mostly up to 100 µM.
For `CC1CCN(C(=O)C2CCN(c3nnc(-n4cccc4)s3)CC2)CC1`, the call was inactive.
On to `O=c1[nH]c(=S)[nH]c2ccccc12`, for which the compound was called inactive.
Turning to `CC(=NCc1ccc2c(c1)OCO2)C1=C(O)c2ccccc2C1=O`, the result was inactive.
In the case of `Cc1cc(=O)[nH]c(SCC(=O)Nc2ccccc2)n1` it was “inactive”; in that of `CCSc1nc(C)c(C)c(=O)[nH]1`, “inactive”.
Under `O=C(CSc1nccc(=O)[nH]1)Nc1ccc(Oc2ccccc2)cc1` stands “inactive”; under `COc1cc(NC(=O)C/C(C)=N/NC(=O)c2ccccn2)c(OC)cc1Cl`, “inactive”.
On to `CCSc1nc2ccccc2c(=O)[nH]1`, for which the outcome was inactive.
Under `Cc1cc(=O)[nH]c(=S)[nH]1` stands “inactive”; under `CCOC(=O)COc1ccc(/C=C2\NC(=S)N(CC)C2=O)cc1`, “inactive”.
Under `Cc1ccc(NC(=O)COC(=O)CCc2c[nH]c3ccccc23)cc1[N+](=O)[O-]` stands “inactive”.
In the case of `CCc1ccc(/C=C2/C(=O)N(C)C(=S)N2CC(=O)OC)s1` it was “inactive”; in that of `Cc1ccc(NC(=O)C2C3/C=C\CCCCC32)cc1C` (stereo not drawn), “inactive”.
Turning to `Cc1nc(SCC(N)=O)[nH]c(=O)c1C`, the compound was classed as inactive.
For `COC(=O)c1ccc(CNc2c(N3CCCC3)c(=O)c2=O)cc1`, the compound was classed as inactive.
Consider `COC(=O)C(C)Oc1ccc(Cc2ncc(C(F)(F)F)cc2Cl)cc1` (stereo not drawn), for which the outcome was inactive.
Regarding `O=C(CSc1ncccn1)NC1CCCCC1`, the result was inactive.
In the case of `O=C(/C=C\c1cccs1)N1CCN(Cc2ccc3c(c2)OCO3)CC1` it was “inactive”; in that of `O=C(CSc1nc(O)cc(=O)[nH]1)Nc1ccccc1`, “inactive”; in that of `O=C(CSc1nc2ccccc2c(=O)[nH]1)NCc1ccc(Cl)cc1`, “inactive”.
`CCOC(=O)CSc1nc(C)c(C)c(=O)[nH]1`: the outcome was inactive.
In the case of `Cc1nc(SCc2ccccc2Cl)[nH]c(=O)c1C` it was “inactive”; in that of `O=C(CSc1nccc(=O)[nH]1)Nc1ccc(N2CCOCC2)cc1`, “inactive”.
In the case of `COC(=O)C(C)Oc1ccc(-c2nccc(-c3ccccn3)n2)cc1` (stereo not drawn) it was “inactive”; in that of `CCOC1OC(=O)C(Cl)=C1Nc1ccccc1C` (stereo not drawn), “inactive”.
In the case of `Cc1[nH]c(=S)[nH]c(=O)c1C` it was “inactive”; in that of `Cc1c[nH]c(=S)[nH]c1=O`, “inactive”; in that of `COC(=O)C1CC(=O)N(c2ccc(OCc3ccccc3Cl)cc2)C1` (stereo not drawn), “inactive”.
Regarding `O=C(CSc1ccccn1)NC1CCCCC1`, the call was inactive.
Turning to `Cc1nc(SCC(=O)NC2CCCCC2)[nH]c(=O)c1C`, the result was inactive.
On to `Cc1nc(SCC(=O)N(C)c2ccccc2)[nH]c(=O)c1C`, for which the compound was classed as inactive.
With `COC(=O)CCc1nc2c(C#N)c(-c3ccc(Cl)cc3)ccn2n1`, the compound was classed as inactive.
Under `O=C(CSc1nc2ccccc2c(=O)[nH]1)NC1CCCCC1` stands “inactive”.
